In PubChem BioAssay (EPA / NIEHS):
Results filed as inconclusive are left out. Calls of active or inactive are those of the source. How the source made its calls, unless noted: active means hit-call score of the fitted dose curve at least 0.9, where 1 is the maximum; inactive means score below 0.9.

Experiments:
[1] = read-out: Intercellular Adhesion Molecule 1 (ICAM1), ICAM1 (gene 3383); assay: BSK_3C_ICAM1: BioMAP Diversity Plus: 3C Assay for Intercellular Adhesion Molecule 1 (ICAM1) Biomarker Activity (AID 2283003); conditions: primary human endothelial cells (HUVEC); actives raise or lower the signal
Outline: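 Using DMSO as baseline, bidirectional curve fitting was applied to ICAM-1 ELISA signals from HUVEC in the 3C system, measured 24 h after compound addition.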

[2] = target: human Retinoic Acid Receptor beta (RARb), RARB (gene 5915) (UniProt P10826); assay: ATG_RARb_TRANS: Attagene TRANS-FACTORIAL HepG2 Assay for human Retinoic Acid Receptor beta (AID 2283004; active means hit-call score of the fitted dose curve at least 0.9, where 1 is the maximum)
Outline: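 HepG2, transient MRTU transfection, NR–Gal4 chimera, 24 h treatment; RT-PCR plus CE fluorescence detection of reporter mRNA; gain of signal vs DMSO.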

[3] = target: Retinoic acid receptor alpha (Homo sapiens) (UniProt P10276); assay: ATG_RARa_TRANS: Attagene TRANS-FACTORIAL HepG2 Assay for human Retinoic Acid Receptor alpha (RARa) (AID 2283005; active means hit-call score of the fitted dose curve at least 0.9, where 1 is the maximum;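 on AC50: potency for increased reporter signal meaning RARa activation over DMSO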)
Outline: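 HepG2 transiently transfected with multiplex GAL4-UAS reporter units including a human RARa–GAL4 chimera; 24 h compound exposure. Reporter mRNA quantified by RT-PCR, 6-FAM labeling and capillary electrophoresis; gain of signal versus DMSO.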

[4] = BSK_3C_Proliferation: Cell Proliferation Assessment in the BioMAP Diversity Plus: 3C Assay (AID 2283006); conditions: primary human endothelial cells (HUVEC)
Outline: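 Measured here: sulforhodamine B (0.1%) staining of TCA-fixed sub-confluent umbilical vein endothelial cultures 48 h post-dosing, absorbance 560 nm. DMSO served as negative control and baseline; both signal gain and loss were modelled.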

[5] = target: Peroxisome proliferator-activated receptor gamma (Homo sapiens) (UniProt P37231); assay: ATG_PPARg_TRANS: Attagene TRANS-FACTORIAL HepG2 Assay for human Peroxisome Proliferator-activated Receptor-gamma (PPARg) (AID 2283007; active means hit-call score of the fitted dose curve at least 0.9, where 1 is the maximum)
Outline: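 Human hepatoma HepG2, transient MRTU transfection, 24 h treatment. mRNA reporter signal by RT-PCR plus capillary electrophoresis, fluorescence detection; fitted for increase over DMSO negative control.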

[6] = target: human RAR-related Orphan Receptor beta (RORb), RORB (gene 6096) (UniProt Q92753); assay: ATG_RORb_TRANS: Attagene TRANS-FACTORIAL HepG2 Assay for human RAR-related Orphan Receptor beta (RORb) (AID 2283010; active means hit-call score of the fitted dose curve at least 0.9, where 1 is the maximum)
Outline: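 Multiplexed transcription-factor reporter assay: HepG2 cells transiently carrying NR-Gal4/GAL4-UAS constructs, 24 h treatment, mRNA quantified by RT-PCR plus capillary electrophoresis fluorescence; activity scored as induction over DMSO.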

[7] = target: Retinoic acid receptor RXR-alpha (Homo sapiens) (UniProt P19793); assay: ATG_RXRa_TRANS: Attagene TRANS-FACTORIAL HepG2 Assay for human Retinoid X Receptor alpha (RXRa) (AID 2283012; active means hit-call score of the fitted dose curve at least 0.9, where 1 is the maximum)
Outline: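 Chimeric NR-GAL4 trans-activation in HepG2, 24 h treatment; reporter transcripts quantified by fluorescence on capillary electrophoresis, analysed for upward change from DMSO.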

[8] = read-out: E-selectin (Homo sapiens) (UniProt P16581); assay: BSK_3C_Eselectin: BioMAP Diversity Plus: 3C Assay for Eselectin Biomarker Activity (AID 2283015); conditions: primary human endothelial cells (HUVEC); actives raise or lower the signal
Outline: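 Human vascular endothelium from umbilical vein is exposed to test chemicals for 24 h. E-selectin levels are read by ELISA and compared with DMSO controls.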

[9] = read-out: Interleukin-1 alpha (IL1a), IL1A (gene 3552); assay: BSK_BE3C_IL1a: BioMAP Diversity Plus: BE3C Assay for Interleukin-1 alpha (IL1a) Biomarker Activity (AID 2283016); conditions: primary human bronchial epithelial cells; actives raise or lower the signal
Outline: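 Measured in human lung primary bronchial epithelial cells: IL-1a by ELISA at 24 h after dosing, with bidirectional fitting against DMSO.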

[10] = read-out: Monocyte Chemoattractant Protein-1 (MCP1), CCL2 (gene 6347); assay: BSK_3C_MCP1: BioMAP Diversity Plus: 3C Assay for Monocyte Chemoattractant Protein-1 (MCP1) Biomarker Activity (AID 2283017); conditions: primary human endothelial cells (HUVEC); actives raise or lower the signal
Outline: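 Endothelial cells from human umbilical vein are dosed with chemical, cultured 24 h, then assayed for MCP-1 by ELISA; both increases and decreases are modelled against DMSO controls.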

[11] = read-out: Monocyte Chemoattractant Protein-1 (MCP1), CCL2 (gene 6347); assay: BSK_4H_MCP1: BioMAP Diversity Plus: 4H Assay for Monocyte Chemoattractant Protein-1 (MCP1) Biomarker Activity (AID 2283018); conditions: primary human endothelial cells (HUVEC); actives raise or lower the signal
Outline: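 Primary human umbilical vein endothelium is exposed to chemical for 24 h before MCP-1 is assayed by ELISA. Concentration-response fitted bidirectionally relative to DMSO.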

[12] = read-out: Human Leukocyte Antigen - DR isotype (HLADR), HLA-DRA (gene 3122); assay: BSK_3C_HLADR: BioMAP Diversity Plus: 3C Assay for Human Leukocyte Antigen - DR isotype (HLADR) Biomarker Activity (AID 2283019); conditions: primary human endothelial cells (HUVEC); actives raise or lower the signal
Outline: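 Endothelial cells from human umbilical vein are treated with test chemical; after 24 h, HLA-DR levels are measured by ELISA. Data are fitted in both directions using DMSO as the baseline.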

[13] = read-out: Interleukin-8 (IL8), CXCL8 (gene 3576); assay: BSK_3C_IL8: BioMAP Diversity Plus: 3C Assay for Interleukin-8 (IL8) Biomarker Activity (AID 2283020); conditions: primary human endothelial cells (HUVEC); actives raise or lower the signal
Outline: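 Using DMSO-treated wells as the baseline, bidirectional curve fitting was applied to ELISA-measured IL-8 from human umbilical vein endothelial cultures sampled 24 h after compound addition.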

[14] = read-out: Monokine induced gamma interferon (MIG), CXCL9 (gene 4283); assay: BSK_3C_MIG: BioMAP Diversity Plus: 3C Assay for Monokine induced gamma interferon (MIG) Biomarker Activity (AID 2283021); conditions: primary human endothelial cells (HUVEC); actives raise or lower the signal;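 on AC50: MIG protein level measured by immunoassay in the treated endothelial cultures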
Outline: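 ELISA-measured MIG in dosed HUVEC 3C cultures at 24 h, analysed by bidirectional fitting with DMSO defining baseline activity.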

[15] = target: human Peroxisome Proliferator-activated Receptor delta (PPARd), PPARD (gene 5467) (UniProt Q03181); assay: ATG_PPARd_TRANS: Attagene TRANS-FACTORIAL HepG2 Assay for human Peroxisome Proliferator-activated Receptor delta (PPARd) (AID 2283002; active means hit-call score of the fitted dose curve at least 0.9, where 1 is the maximum)
Outline: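 HepG2 cells transiently transfected with GAL4-UAS multiplexed reporter units driven by exogenous chimeric NR-GAL4 proteins; 24 h compound exposure. Reporter mRNA measured by RT-PCR, 6-FAM primer extension, HpaI digestion and capillary electrophoresis; gain of signal fitted relative to DMSO.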

[16] = target: Nuclear receptor subfamily 1 group I member 2 (Homo sapiens) (UniProt O75469); assay: ATG_PXR_TRANS: Attagene TRANS-FACTORIAL HepG2 Assay for human Pregnane X Receptor (PXR) (AID 2283008; active means hit-call score of the fitted dose curve at least 0.9, where 1 is the maximum)
Outline: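 Trans-factorial format: exogenous NR-Gal4 fusion activity, not endogenous factor, in transfected human HepG2 liver cells. After 24 h dosing, RNA isolated, reverse-transcribed, amplified and resolved by capillary electrophoresis; induction scored versus DMSO.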

[17] = target: human Vitamin D Receptor (VDR), VDR (gene 7421) (UniProt P11473); assay: ATG_VDR_TRANS: Attagene TRANS-FACTORIAL HepG2 Assay for human Vitamin D Receptor (VDR) (AID 2283022; active means hit-call score of the fitted dose curve at least 0.9, where 1 is the maximum)
Outline: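 Fluorescence of labelled reporter cDNA fragments, resolved by capillary electrophoresis, gives mRNA induction after 24 h treatment of HepG2 cells carrying transfected Gal4-fusion reporter units. Activity is fitted in the positive direction with DMSO as baseline.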

[18] = target: human RAR-related Orphan Receptor gamma (RORg), RORC (gene 6097) (UniProt P51449); assay: ATG_RORg_TRANS: Attagene TRANS-FACTORIAL HepG2 Assay for human RAR-related Orphan Receptor gamma (RORg) (AID 2283011; active means hit-call score of the fitted dose curve at least 0.9, where 1 is the maximum)
Outline: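 Activity is scored as increase in GAL4-UAS reporter mRNA over DMSO, detected by fluorescent RT-PCR and capillary electrophoresis in HepG2 cells transiently expressing a RORg-Gal4 chimera, 24 h after dosing.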

[19] = target: human Thyroid Receptor alpha (THRa1), THRA (gene 7067) (UniProt P10827); assay: ATG_THRa1_TRANS: Attagene TRANS-FACTORIAL HepG2 Assay for human Thyroid Receptor alpha (THRa1) (AID 2283014; active means hit-call score of the fitted dose curve at least 0.9, where 1 is the maximum)
Outline: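 First, HepG2 cells receive multiple GAL4-UAS reporter units and the chimeric receptor. They are then dosed for 24 h, after which RNA is reverse-transcribed, amplified, labelled, HpaI-cut and sized by capillary electrophoresis; gain relative to DMSO is scored.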

[20] = target: human Retinoid X Receptor beta (RXRb), RXRB (gene 6257) (UniProt P28702); assay: ATG_RXRb_TRANS: Attagene TRANS-FACTORIAL HepG2 Assay for human Retinoid X Receptor beta (RXRb) (AID 2283013; active means hit-call score of the fitted dose curve at least 0.9, where 1 is the maximum)
Outline: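 After a 24 h incubation with test chemical, transfected HepG2 cells carrying NR-Gal4 fusions and GAL4-UAS reporter transcription units yield RNA whose reporter cDNA is FAM-labelled, HpaI-cut and sized by capillary electrophoresis; increases over DMSO are scored.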

Measured: AC50

Sequence of Peroxisome proliferator-activated receptor gamma (Homo sapiens) (P37231 whole entry, looked up): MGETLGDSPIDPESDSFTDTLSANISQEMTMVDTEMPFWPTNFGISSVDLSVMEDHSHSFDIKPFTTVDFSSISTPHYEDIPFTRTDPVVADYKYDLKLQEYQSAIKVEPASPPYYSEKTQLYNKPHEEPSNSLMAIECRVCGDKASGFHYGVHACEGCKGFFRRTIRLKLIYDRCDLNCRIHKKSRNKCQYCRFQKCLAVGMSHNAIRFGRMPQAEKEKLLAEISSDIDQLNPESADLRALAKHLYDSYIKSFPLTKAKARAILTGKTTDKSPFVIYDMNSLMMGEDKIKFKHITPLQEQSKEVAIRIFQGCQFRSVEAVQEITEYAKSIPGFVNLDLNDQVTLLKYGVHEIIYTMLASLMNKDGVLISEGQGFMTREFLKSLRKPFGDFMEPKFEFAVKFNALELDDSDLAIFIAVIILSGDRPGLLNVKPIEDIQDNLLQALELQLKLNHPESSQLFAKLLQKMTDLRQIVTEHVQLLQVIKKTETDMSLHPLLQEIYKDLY
Sequence of human Peroxisome Proliferator-activated Receptor delta (PPARd), PPARD (gene 5467) (Q03181 whole entry, looked up, the tested form may be a part): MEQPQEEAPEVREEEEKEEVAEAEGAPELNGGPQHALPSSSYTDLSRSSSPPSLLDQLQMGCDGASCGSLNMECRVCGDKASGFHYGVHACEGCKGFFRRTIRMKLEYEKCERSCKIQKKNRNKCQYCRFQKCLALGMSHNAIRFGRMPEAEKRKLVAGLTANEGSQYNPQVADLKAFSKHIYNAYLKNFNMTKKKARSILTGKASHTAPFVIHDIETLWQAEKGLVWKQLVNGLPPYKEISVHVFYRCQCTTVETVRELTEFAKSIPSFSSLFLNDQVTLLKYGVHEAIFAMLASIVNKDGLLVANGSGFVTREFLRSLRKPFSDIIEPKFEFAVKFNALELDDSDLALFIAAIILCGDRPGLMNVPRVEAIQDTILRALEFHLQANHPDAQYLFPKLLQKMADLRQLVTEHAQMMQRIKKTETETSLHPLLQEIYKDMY
Sequence of Nuclear receptor subfamily 1 group I member 2 (Homo sapiens) (O75469 whole entry, looked up, the tested form may be a part): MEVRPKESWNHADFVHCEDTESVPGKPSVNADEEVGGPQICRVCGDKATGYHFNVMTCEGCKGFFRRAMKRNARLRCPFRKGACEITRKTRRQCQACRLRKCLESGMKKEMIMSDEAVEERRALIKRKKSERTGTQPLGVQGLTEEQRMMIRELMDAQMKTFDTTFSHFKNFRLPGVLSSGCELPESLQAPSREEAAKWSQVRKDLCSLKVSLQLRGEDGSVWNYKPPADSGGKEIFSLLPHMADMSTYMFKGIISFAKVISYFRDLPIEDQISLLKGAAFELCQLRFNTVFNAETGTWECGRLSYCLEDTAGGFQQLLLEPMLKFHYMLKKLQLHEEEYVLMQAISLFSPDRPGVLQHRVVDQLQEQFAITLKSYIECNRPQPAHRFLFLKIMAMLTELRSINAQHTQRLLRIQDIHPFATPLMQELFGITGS
Sequence of human RAR-related Orphan Receptor beta (RORb), RORB (gene 6096) (Q92753 whole entry, looked up, the tested form may be a part): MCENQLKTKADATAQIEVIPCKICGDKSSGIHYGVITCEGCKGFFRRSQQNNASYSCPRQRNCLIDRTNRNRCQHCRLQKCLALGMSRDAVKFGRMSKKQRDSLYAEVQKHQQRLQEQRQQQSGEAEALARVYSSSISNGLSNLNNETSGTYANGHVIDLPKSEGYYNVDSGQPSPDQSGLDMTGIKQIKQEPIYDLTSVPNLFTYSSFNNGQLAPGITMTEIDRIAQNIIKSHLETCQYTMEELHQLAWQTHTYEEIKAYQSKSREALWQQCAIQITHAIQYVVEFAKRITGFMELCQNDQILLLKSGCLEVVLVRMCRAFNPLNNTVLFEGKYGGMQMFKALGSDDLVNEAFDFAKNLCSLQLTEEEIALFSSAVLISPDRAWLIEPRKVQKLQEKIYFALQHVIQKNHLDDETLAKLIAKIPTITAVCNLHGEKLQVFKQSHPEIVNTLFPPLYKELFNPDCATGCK
Sequence of Retinoic acid receptor RXR-alpha (Homo sapiens) (P19793 whole entry, looked up, the tested form may be a part): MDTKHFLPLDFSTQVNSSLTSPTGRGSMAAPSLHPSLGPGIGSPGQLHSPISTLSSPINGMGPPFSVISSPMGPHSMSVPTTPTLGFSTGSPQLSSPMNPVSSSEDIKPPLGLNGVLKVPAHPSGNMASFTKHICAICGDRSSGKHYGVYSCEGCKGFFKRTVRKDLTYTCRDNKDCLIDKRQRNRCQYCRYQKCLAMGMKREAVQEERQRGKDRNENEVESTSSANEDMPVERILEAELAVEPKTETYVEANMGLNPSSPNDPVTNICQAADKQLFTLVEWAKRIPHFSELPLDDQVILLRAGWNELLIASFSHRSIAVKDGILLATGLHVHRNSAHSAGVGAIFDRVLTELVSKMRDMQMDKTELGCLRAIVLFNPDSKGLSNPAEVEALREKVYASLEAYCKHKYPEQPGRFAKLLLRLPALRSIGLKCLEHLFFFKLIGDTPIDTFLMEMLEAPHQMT
Sequence of human Vitamin D Receptor (VDR), VDR (gene 7421) (P11473 whole entry, looked up, the tested form may be a part): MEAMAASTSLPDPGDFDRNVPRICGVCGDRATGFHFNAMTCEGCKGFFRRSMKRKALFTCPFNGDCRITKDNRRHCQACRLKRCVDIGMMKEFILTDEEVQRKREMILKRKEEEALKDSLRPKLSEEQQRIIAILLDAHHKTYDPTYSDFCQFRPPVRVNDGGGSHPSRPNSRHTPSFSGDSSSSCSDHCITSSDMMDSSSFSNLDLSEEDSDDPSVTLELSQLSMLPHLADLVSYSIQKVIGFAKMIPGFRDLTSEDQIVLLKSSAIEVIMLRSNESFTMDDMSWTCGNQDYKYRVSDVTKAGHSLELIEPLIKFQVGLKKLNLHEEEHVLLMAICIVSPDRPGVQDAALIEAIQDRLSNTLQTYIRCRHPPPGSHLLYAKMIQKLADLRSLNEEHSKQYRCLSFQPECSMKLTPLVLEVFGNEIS
Sequence of human RAR-related Orphan Receptor gamma (RORg), RORC (gene 6097) (P51449 whole entry, looked up, the tested form may be a part): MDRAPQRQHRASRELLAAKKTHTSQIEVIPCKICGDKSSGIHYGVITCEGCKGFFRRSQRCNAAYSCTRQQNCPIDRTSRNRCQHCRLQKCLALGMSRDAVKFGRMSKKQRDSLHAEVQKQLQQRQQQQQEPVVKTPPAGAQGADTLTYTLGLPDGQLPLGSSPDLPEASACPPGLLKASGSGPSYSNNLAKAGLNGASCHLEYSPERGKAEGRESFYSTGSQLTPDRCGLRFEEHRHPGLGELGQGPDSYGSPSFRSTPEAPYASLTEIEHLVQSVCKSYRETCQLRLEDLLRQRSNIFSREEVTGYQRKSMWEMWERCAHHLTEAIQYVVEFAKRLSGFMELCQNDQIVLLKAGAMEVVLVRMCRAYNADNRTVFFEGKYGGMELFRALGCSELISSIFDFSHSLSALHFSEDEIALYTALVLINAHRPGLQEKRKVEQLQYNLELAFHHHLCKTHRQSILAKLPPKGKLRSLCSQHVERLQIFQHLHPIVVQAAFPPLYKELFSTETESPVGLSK
Sequence of E-selectin (Homo sapiens) (P16581 whole entry, looked up): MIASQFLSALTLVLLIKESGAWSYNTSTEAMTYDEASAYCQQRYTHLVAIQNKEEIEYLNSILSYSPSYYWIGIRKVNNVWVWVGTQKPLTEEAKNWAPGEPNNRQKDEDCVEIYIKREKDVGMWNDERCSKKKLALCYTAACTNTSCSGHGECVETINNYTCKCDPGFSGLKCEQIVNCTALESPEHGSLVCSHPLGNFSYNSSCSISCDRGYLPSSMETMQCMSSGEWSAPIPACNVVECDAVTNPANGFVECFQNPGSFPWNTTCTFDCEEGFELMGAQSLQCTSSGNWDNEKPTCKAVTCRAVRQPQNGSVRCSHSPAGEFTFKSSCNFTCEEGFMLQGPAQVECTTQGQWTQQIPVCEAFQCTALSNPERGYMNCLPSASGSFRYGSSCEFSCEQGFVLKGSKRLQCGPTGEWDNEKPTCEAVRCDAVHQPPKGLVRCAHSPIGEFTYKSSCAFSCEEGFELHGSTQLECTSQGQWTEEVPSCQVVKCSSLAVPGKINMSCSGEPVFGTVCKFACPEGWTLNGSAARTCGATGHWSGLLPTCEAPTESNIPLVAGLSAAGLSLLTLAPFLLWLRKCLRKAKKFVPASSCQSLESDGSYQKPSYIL
Sequence of human Retinoic Acid Receptor beta (RARb), RARB (gene 5915) (P10826 whole entry, looked up, the tested form may be a part): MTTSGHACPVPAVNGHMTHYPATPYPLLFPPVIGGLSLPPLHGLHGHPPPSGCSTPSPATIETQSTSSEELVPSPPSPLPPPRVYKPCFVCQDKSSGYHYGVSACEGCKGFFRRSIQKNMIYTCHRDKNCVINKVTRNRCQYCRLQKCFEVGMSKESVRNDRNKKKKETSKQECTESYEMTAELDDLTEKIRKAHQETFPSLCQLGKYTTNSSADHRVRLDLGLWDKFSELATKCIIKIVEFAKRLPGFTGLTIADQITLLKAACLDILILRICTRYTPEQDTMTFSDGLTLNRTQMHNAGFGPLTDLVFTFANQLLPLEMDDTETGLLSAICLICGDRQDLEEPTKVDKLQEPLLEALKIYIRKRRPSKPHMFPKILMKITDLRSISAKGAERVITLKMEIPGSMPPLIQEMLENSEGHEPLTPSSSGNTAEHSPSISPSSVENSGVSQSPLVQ
Sequence of human Thyroid Receptor alpha (THRa1), THRA (gene 7067) (P10827 whole entry, looked up, the tested form may be a part): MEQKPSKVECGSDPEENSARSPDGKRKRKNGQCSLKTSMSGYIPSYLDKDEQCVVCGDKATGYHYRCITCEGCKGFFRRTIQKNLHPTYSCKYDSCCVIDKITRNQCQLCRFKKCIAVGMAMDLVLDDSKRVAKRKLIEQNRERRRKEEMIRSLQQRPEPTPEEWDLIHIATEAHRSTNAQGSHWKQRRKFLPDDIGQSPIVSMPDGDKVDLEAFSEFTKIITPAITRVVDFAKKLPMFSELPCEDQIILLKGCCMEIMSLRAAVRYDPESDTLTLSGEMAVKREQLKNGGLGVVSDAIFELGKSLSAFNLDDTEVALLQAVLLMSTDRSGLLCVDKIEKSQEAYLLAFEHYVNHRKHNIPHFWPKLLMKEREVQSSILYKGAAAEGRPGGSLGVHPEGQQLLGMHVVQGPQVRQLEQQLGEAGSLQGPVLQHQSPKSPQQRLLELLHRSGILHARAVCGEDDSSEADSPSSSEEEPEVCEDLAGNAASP

CC(C)CCCCCCOC(=O)c1ccc(C(=O)OCCCCCCC(C)C)c(C(=O)OCCCCCCC(C)C)c1
not listed: [15] | [16] | [17] | [18] | [19] | [20]
inactive: all other assays above

O=C1OC(=O)C2C3C=CC(C3)C12 (stereo unspecified)
not listed: [2] | [3] | [4] | [6] | [18] | [19] | [20]
inactive: all other assays above

Nc1cccc(N)c1
not listed: [5] | [15] | [20]
inactive: all other assays above

CC(C)CCO
not listed: [6] | [15] | [20]
inactive: all other assays above

CCCCCCCCCCCCc1ccccc1
active: [12] 33.2 µM
not listed: [2] | [3] | [4] | [6] | [19] | [20]
inactive: all other assays above

CCCN(C1CCN(C(=O)C2CCNCC2)CC1)[C@@H]1CCc2ccc(OC)cc2C1
active: [5] 100 µM
not listed: [2] | [3] | [4] | [6] | [18] | [20]
inactive: all other assays above

C=CCCCCCCCCC(=O)O
active: [5] 69.1 µM
not listed: [4] | [6] | [15] | [18] | [19] | [20]
inactive: all other assays above

CC(C)CCCCCCCOC(=O)CCCCC(=O)OCCCCCCCC(C)C
active: [3] 28.8 µM
not listed: [4] | [5] | [6] | [7] | [15] | [16] | [19] | [20]
inactive: all other assays above

O=C(O)CCN(C1(C(=O)NO)CCCC1)S(=O)(=O)c1ccc(Oc2ccc(F)cc2)cc1
not listed: [3] | [15] | [18] | [20]
inactive: all other assays above

CC(C)=CCC/C(C)=C/CO
active: [5] 63.6 µM
not listed: [3] | [15] | [19]
inactive: all other assays above

COCCOCCOCCOC
not listed: [6] | [15] | [17] | [18] | [20]
inactive: all other assays above

CN(C)c1ccc(N=NS(=O)(=O)O)cc1
not listed: [2] | [3] | [5] | [6] | [18] | [20]
inactive: all other assays above

CCc1cc(SCc2sc(-c3ccc(C(F)(F)F)cc3)nc2CN2CCN(c3ccc(OC)cc3)CC2)ccc1OCC(=O)O
inactive: [6] | [18] | [7]
active: [15] 4.49 nM | [1] 29.9 µM | [5] 0.0352 µM | [16] 4.69 µM | [8] 15.2 µM | [9] 7 µM | [10] 12 µM | [11] 8.42 µM | [12] 11.4 µM | [13] 16.7 µM | [14] 16.9 µM
